From PubChem BioAssay (NCATS)
Inconclusive results are not listed. Calls of active or inactive are those of the source. Calls follow the shape of the dose curve; as a rule, active = well fitted inhibition curve with a large enough effect; inconclusive = small, poorly fitted or top-dose-only effect; inactive = flat fitted curve, though single readings scatter. Residues, ends and D or L forms follow the SMILES beside them.

System: CRL-7250
Assay: qHTS assay to identify novel small-molecules to repurpose for Merkel cell carcinoma treatment (AID 1296009); also: nearly all actives have a fitted effect of over 60% in size
Conditions: MCC and control cell lines, CellTiter-Glo viability, 72 h; at 44.8 µM (top of the series) unless noted
Outline: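 Cells exposed to NPC (8-point) and MIPE (11-point) compound dilutions for 72 hr at 37 degree celsius; viability read by CellTiter-Glo luminescence, normalized to no-cell and DMSO in-plate controls.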

| SMILES | outcome |
| --- | --- |
| CCS(=O)(=O)CCn1c([N+](=O)[O-])cnc1C | inactive |
| Cc1cccc(C)c1NC(=O)c1cc(S(N)(=O)=O)c(Cl)cc1O | inactive |
| O=C1OC(CN2CCOCC2)CN1/N=C/c1ccc([N+](=O)[O-])o1 (stereo not drawn) | inactive |
| O=C(O)CCCC[C@@H]1SC[C@@H]2NC(=O)N[C@@H]21 | inactive |
| COc1cc(C(=O)NS(=O)(=O)c2ccccc2C)ccc1Cc1cn(C)c2ccc(NC(=O)OC3CCCC3)cc12 | inactive |
| O=C(CCCl)NCCc1ccccc1 | inactive |
| CCCCCCCCCCOc1cc2c(=O)c(C(=O)OCC)c[nH]c2cc1OCC | inactive [at 4.96 µM] |
| Cc1cc(NS(=O)(=O)c2ccc(N)cc2)no1 | inactive |
| Cc1cc(C(C#N)c2ccc(Cl)cc2)c(Cl)cc1NC(=O)c1cc(I)cc(I)c1O (stereo not drawn) | inactive |
| COC(=O)[C@H](Cc1ccccc1)NC(=O)[C@@H](N)CC(=O)O (H-Asp-Phe-OMe) | inactive |
| COc1cc2nc(Cl)nc(N)c2cc1OC | inactive |
| CC(C)(Oc1ccc(C2CC2(Cl)Cl)cc1)C(=O)O (stereo not drawn) | inactive [at 92 µM] |
| OC[C@H]1O[C@@H]2O[C@H]3[C@H](O)[C@@H](O)[C@@H](O[C@H]4[C@H](O)[C@@H](O)[C@@H](O[C@H]5[C@H](O)[C@@H](O)[C@@H](O[C@H]6[C@H](O)[C@@H](O)[C@@H](O[C@H]7[C@H](O)[C@@H](O)[C@@H](O[C@H]8[C@H](O)[C@@H](O)[C@@H](O[C@H]1[C@H](O)[C@H]2O)O[C@@H]8CO)O[C@@H]7CO)O[C@@H]6CO)O[C@@H]5CO)O[C@@H]4CO)O[C@@H]3CO | inactive |
| O=c1[nH]c(=O)n([C@H]2C[C@H](O)[C@@H](CO)O2)cc1I | inactive |
| Nc1ncnc2c1ncn2[C@@H]1O[C@H](COP(=O)(O)O)[C@@H](O)[C@H]1O | inactive |
| Oc1ccccc1-c1nnco1 | inactive |
| CC(C)(C)NCC(O)COc1cccc2c1C[C@H](O)[C@H](O)C2 (stereo partly drawn) | inactive |
| COc1ccccc1OCC(O)CO (stereo not drawn) | inactive |
